Hits are enriched below; roughly 2.5% of the tested compounds scored in any of these assays.
H9c2 TAG inh: inhibitors of triacylglycerol accumulation; H9c2 cells, Nile Red lipid (TAG) fluorescence; cells loaded with 200 µM oleic acid; inhibition, % at 12.5 µM; AID 651582; 230,000 compounds, 0.66% hits;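 active means pattern-corrected inhibition of lipid staining of at least 50% with the nuclear-stain viability signal not falling by more than 50%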
SKN-1 block: blocks SKN-1 activity in C. elegans; AID 624304; 360,000 compounds, 0.49% hits; inhibition, % at 21.8 µM; C. elegans VP596 Pgst-4::GFP/RFP ratio, acrylamide-induced, 24 h;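 active means interference check ratio from 0.5 to 1.5 plus GFP to RFP signal ratio inhibition reaching or exceeding a fixed threshold, cut at about 30% in these data, passing the limit was not always enough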
hiPSC survival: increases survival of single human iPS cells; hiPSC single-cell survival, ATPlite luminescence; 100% = ROCK inhibitor wells, 0% = DMSO; AID 602274; 360,000 compounds, 0.044% hits; survival enhancement, % at 20 µM; in the data active means survival enhancement above about 18%;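 further: cells exposed to compounds for 16 hours before the ATP read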
CRFBP-R2 agonist: agonists of human CRF-binding protein/CRF-R2 receptor complex; HEK293 CRF-R2/CRF-BP, calcium dye fluorescence (FLIPR); percent of saturating CRF peptide response; activation, % at 13.2 µM; 350,000 compounds, 0.46% hits;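 active means activation of at least 50%, plus an integration ratio under a set limit after plate pattern correction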
Cardio protect: myocardial damage modulation in H9c2 cells | AID 588492 | H9c2 cardiomyocytes, H2O2 injury protection, ATPLite, 2 h | 360,000 compounds, 0.63% hits | protection from H2O2 cell death, % at 20 µM;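 active means compounds giving at least 50% protection of heart cells from peroxide-induced death in the single-dose screen, raw or plate-pattern-corrected value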
CRFBP-R2 block: CRF-BP/CRF-R2 complex antagonism | HEK293 CRF-R2/CRF-BP, CRF-induced calcium fluorescence | inhibition, % at 11.8 µM | 350,000 compounds, 0.59% hits;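 active means inhibition of the ligand-induced calcium signal above about 50% at the single tested concentration, limit read from the data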
Of the large screens only hits and unclear results are named; the others gave an inactive call.

CC(C)N1CCC1(C)C(=O)Nc1nc2ccccc2[nH]1 (stereo not drawn)	none (no result: CRFBP-R2 agonist, CRFBP-R2 block)
Nc1cc2c3c(cccc3c1)C(=O)N(CCN1CCCC1)C2=O	CRFBP-R2 agonist 66.3 (no result: H9c2 TAG inh)
CN1CCN(C(=O)C[C@@H]2CC[C@@H]3[C@H](COC[C@@H](O)CN3Cc3cccc(Cl)c3)O2)CC1	none (no result: H9c2 TAG inh, hiPSC survival, CRFBP-R2 agonist, Cardio protect, CRFBP-R2 block)
COC(=O)c1ccc(CN2C(=O)C(C)N(C(=O)c3c(F)cccc3F)c3ccccc32)cc1 (stereo not drawn)	CRFBP-R2 block 58.4 (no result: H9c2 TAG inh)
Clc1ccc(OCc2noc(-c3ccsc3)n2)c(Cl)c1	SKN-1 block 74
CCCCN1C(=O)/C(=C/C=C2/CC(C)(C)CN2C)SC1=S	CRFBP-R2 agonist 195.6
COc1cc([N+](=O)[O-])cc(/C=N/NC(=O)c2ccc(NC(=O)c3ccc(C)cc3)cc2)c1O	none
Cc1ccc2c(c1)c1ccc3c(c1n2C)C(=O)C=CC3=O	none (no result: H9c2 TAG inh)
COc1ccc(-n2c(=O)[nH]c3cc(C(=O)NCCc4ccccc4)ccc3c2=O)cc1OC	none (no result: H9c2 TAG inh)
O=C(O)c1cccc(NC2=C(Cl)C(=O)c3ccccc3C2=O)c1	none
CN(C)c1ccc(/C=C/C(=O)c2ccc3c(c2)OCO3)cc1	CRFBP-R2 agonist 135.4
Clc1ccc(Cn2nnc(-c3ccccc3)n2)cc1	SKN-1 block 54
CC(C)Sc1snnc1-c1ccccc1	CRFBP-R2 block 54
COc1ccc2c(c1)CC/C(=C/c1ccccn1)C2=O	none (no result: H9c2 TAG inh)
O=C(c1ccc([N+](=O)[O-])cc1)N(Cc1ccc(Br)cc1)N1C(=O)CCCC1=O	CRFBP-R2 agonist 59.1 (no result: H9c2 TAG inh)
Cc1ccc(C(=O)Nc2nc(-c3ccc(F)cc3)cs2)o1	SKN-1 block 35.7
COc1ccc(N=Nc2cc(C)c(O)c(CN3CCCCC3)c2)cc1	SKN-1 block 49.8
CC(C)NC(=O)C1(C)CSCC(=O)N1CCCN1CCOCC1 (stereo not drawn)	SKN-1 block 35.4 (no result: H9c2 TAG inh, hiPSC survival, CRFBP-R2 agonist, Cardio protect, CRFBP-R2 block)
COc1ccc(CNC(=O)C(C)N(Cc2ccco2)C(=O)c2snc(C(N)=O)c2N)cc1 (stereo not drawn)	none (no result: H9c2 TAG inh)
c1ccc(-n2nnc(-c3nccs3)n2)cc1	SKN-1 block 36.4 (no result: H9c2 TAG inh)
CCOC(=O)c1cn[nH]c1NC(=S)Nc1ccc(Cl)cc1	CRFBP-R2 block 94
CCCc1nc(SCc2ccc(Cl)cc2Cl)n[nH]1	CRFBP-R2 block 59.0
COCCNc1nc(Oc2ccc(NC(C)=O)cc2)c2sc(-c3ccccc3)cc2n1	none (no result: CRFBP-R2 agonist, CRFBP-R2 block)
Cc1ccc(S(=O)(=O)N2CCN(c3nc(-c4cccs4)nc4ccccc34)CC2)cc1	none (no result: CRFBP-R2 agonist, CRFBP-R2 block)
O=C(c1ccc2nccnc2c1)N1CCN(c2cccc(C(F)(F)F)c2)CC1	none
COc1ccccc1C1C(C(=O)NCc2ccccc2)=C(C)Nc2ncnn21 (stereo not drawn)	SKN-1 block 47
CCCCNc1cc(=O)oc2ccccc12	SKN-1 block 30
COc1ccc(-c2nc3c(c(SCC(=O)Nc4cccc(O)c4)n2)Cc2c(CO)cnc(C)c2O3)cc1	Cardio protect 66 (no result: H9c2 TAG inh)
COc1ccc(S(=O)(=O)N(CC(=O)N2CCN(c3ccccc3OC)CC2)c2ccccc2)cc1	SKN-1 block 37
O=C(C[C@H]1C[C@@H]2c3cc(NC(=O)Nc4ccccc4)ccc3O[C@@H]2[C@@H](CO)O1)NCC1CC1	none
Cc1ccc(SCC(=O)OC(C)C(=O)NCc2ccccc2)cc1 (stereo not drawn)	none
CCn1c(=O)c(C(=O)NCc2ccccc2Cl)c(O)c2ccccc21	none
CCSc1nnc(NC(=O)C(CC)(C(F)(F)F)C(F)(F)F)s1	CRFBP-R2 block 55.5
Cn1nc(C(C)(C)C)cc1N1C(=O)CCC1(C)C(=O)Nc1ccc2c(c1)OCCO2 (stereo not drawn)	none (no result: H9c2 TAG inh, CRFBP-R2 agonist, CRFBP-R2 block)

Screens: PubChem BioAssay, Sanford-Burnham Center for Chemical Genomics
